Each structure is given as a SMILES string. “And” between values parts separate entries of the source, which are not always exact repeats. Equal entries are not always repeated. Results filed as inconclusive are left out. Unmarked numbers belong to inactive results. The source made the active and inactive calls. The call rests on the fitted dose curve; in most records, active means well fitted inhibition curve with a large enough effect; inconclusive means small, poorly fitted or top-dose-only effect; inactive means flat fitted curve, though single readings scatter.

Assay [1] concerns HaCat. Nature of the assay: Cytotoxic Profiling of Annotated Libraries Using Quantitative High-Throughput Screening (AID 1296008). On max response: on the % scale 0 is the no-effect control and ±100 the full control effect. The conditions noted are these: Five cell lines viability, CellTiter-Glo ATP luminescence, 48-72 h; max response: hits give low values. The procedure, abridged:
(§1)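 Cytotoxicity was measured as CellTiter-Glo ATP luminescence, read after 10 min at room temperature. Compound treatment of the cells lasted 48 or 72 hr at 37 degrees Celsius in a qHTS format.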

The test system of another assay is KB-3-1. Described as above. Particulars: Five cell lines viability, CellTiter-Glo ATP luminescence, 48-72 h; max response: hits give low values. In outline:
as §1

The test system of another assay is HEK293T. In words: qHTS assay to identify novel small-molecules to repurpose for Merkel cell carcinoma treatment (AID 1296009). The conditions noted are these: MCC and control cell lines, CellTiter-Glo viability, 72 h. The procedure, abridged: (§2)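 Cell viability, measured as CellTiter-Glo luminescence, was normalized between DMSO and no-cell wells. The cells had been exposed to 8- or 11-point compound dilutions for 72 hr at 37 degree celsius.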

A further assay has as its system NIH3T3. Nature of the assay: Cytotoxic Profiling of Annotated Libraries Using Quantitative High-Throughput Screening (AID 1296008). On max response: on the % scale 0 is the no-effect control and ±100 the full control effect. The conditions noted are these: Five cell lines viability, CellTiter-Glo ATP luminescence, 48-72 h; max response: hits give low values. In outline: as §1
Assay [2] has as its system HACAT. Nature of the assay: qHTS assay to identify novel small-molecules to repurpose for Merkel cell carcinoma treatment (AID 1296009). The conditions noted are these: MCC and control cell lines, CellTiter-Glo viability, 72 h; at 44.8 µM (top of the series) unless noted. The procedure, abridged:
as §2
Further: nearly all actives have a fitted effect of over 60% in size.
Potency means the concentration at half of the fitted maximal effect.

As to `C=C1C(=O)O[C@@H]2/C=C(\CO)CC/C=C(/C=O)C[C@H](O)[C@@H]12`, the max response in the assay with HaCat [1] was -0.314%. Also, in the assay on KB-3-1, the compound was called inactive. The Potency in the assay with HEK293T was 18.4 µM (active).
For `O=C(Nc1ccc(C(F)(F)F)cn1)N1CCN(c2ncccc2C(F)(F)F)CC1`, the compound was classed as inactive with HaCat [1] and in the assay on HACAT [2]. The results for the max response in the assay with KB-3-1 and with NIH3T3 were -14.9% and -8.79%, respectively.
Turning to `CN(C)CCC(CSc1ccccc1)Nc1ccc(S(=O)(=O)NC(=O)c2ccc(N3CCN(Cc4ccccc4-c4ccc(Cl)cc4)CC3)cc2)cc1[N+](=O)[O-]` (stereo not drawn), the Potency with HaCat [1] was 23.1 µM (active). The max response in the assay on NIH3T3 is -12.9%.
Take `C=C(C(=O)O[C@H]1C/C(C)=C/CC/C(CO)=C/[C@H]2OC(=O)C(=C)[C@H]12)C(O)CO` (stereo partly drawn): the outcome with HaCat [1] and in the assay on HACAT [2] was inactive. Moreover, the max response in the assay with KB-3-1 is -10.8%.
As for `Cc1cc(C(=O)Nc2cc(Oc3ccc4nc(NC(=O)C5CC5)cn4n3)ccc2C)n(C)n1`, the Potency is 18.4 µM (active) in the assay on HaCat [1] and 5.17 µM (active) with NIH3T3.
On to `Cc1ccc(F)cc1S(=O)(=O)N[C@@H]1CCN(Cc2ccc(OC(C)C)cc2)C1`, for which the max response in the assay on HaCat [1] is -5.2%; in the assay on NIH3T3, -14.7%.
As for `CC[N+]1(C/C2=C/CCCCCC2)CCC(NC(=O)C2c3cc(Cl)ccc3Oc3ccc(Cl)cc32)CC1` (stereo not drawn), the max response in the assay with HaCat [1] is -26%. In the assay with NIH3T3, the call was inactive.
Turning to `COc1ccc(C2=NC(c3ccc(Cl)cc3)C(c3ccc(Cl)cc3)N2C(=O)N2CCNC(=O)C2)c(OC(C)C)c1` (stereo not drawn), the compound was called inactive in the assay with HaCat [1], in the assay on KB-3-1 and with HACAT [2].
With `O=C(Nc1ncc([N+](=O)[O-])s1)c1ccccc1O`, the result with HaCat [1], with NIH3T3 and in the assay on HACAT [2] was inactive. The Potency in the assay on KB-3-1 was 8.2 µM (active).
In the case of `O=C(N[C@@H]1CCCc2c1cnn2-c1ccc(F)cc1F)c1ccccn1`, the values for the max response in the assay on HaCat [1] and in the assay on NIH3T3 were -21.6% and 3.41%, respectively.
For the compound `C=CC(=O)N1CCC(Oc2cc3c(Nc4ccc(Cl)c(Cl)c4F)ncnc3cc2OC)CC1`, the max response in the assay on HaCat [1] is -116%. Further, the Potency with NIH3T3 is 14.6 µM (active).
Turning to `O=C(NCCN1CCN(c2cccc3ccc(O)cc23)CC1)c1ccc(F)cc1`, the figures for the max response in the assay on HaCat [1] and in the assay with NIH3T3 were -4.85% and 3.66%, respectively.
As for `C/C=C\NC(=O)C1NC(=O)C(CC(N)=O)NC(=O)C(NC(=O)C(=O)C(C)CC)Cc2ccc(O)c(c2)-c2cccc3c2NC(=O)C3(O)C1O` (stereo not drawn), the compound was called inactive in the assay with HaCat [1]. In the assay with NIH3T3, the max response was -19%. For the same compound, in the assay on HACAT [2], the outcome is “inactive [at 17.4 µM]”.
Consider `CC(=O)OC1CC(O)(C(C)C)C2C(OC(=O)c3ccc(O)cc3)C=C(C)C(=O)CC12C` (stereo not drawn), for which, in the assay on HaCat [1], the compound was classed as inactive. In addition, the max response in the assay on NIH3T3 is 0.784%. Further, in the assay on HACAT [2], the outcome is “inactive [at 17.4 µM]”.
The matching figures for `CC(=O)OC[C@]12[C@H](OC(C)=O)C(=O)[C@@H]3[C@@H](O)[C@@]14O[C@@]3(C)COC(=O)c1cccnc1[C@@H](C)[C@H](C)C(=O)O[C@@H]([C@H](O)[C@@H]2OC(C)=O)[C@]4(C)O`: “inactive”, -17.4% and “inactive [at 17.4 µM]”.
In the case of `CCN1CCCC1CNC(=O)c1cc(S(=O)(=O)CC)ccc1OC` (stereo not drawn), the max response with KB-3-1 was -13.4% and -13.1%.
Turning to `Cc1cnc(-c2ccccc2C(C)C)nc1NCc1ccc(-n2ccnn2)cc1`, the max response in the assay on HaCat [1] is -29.3%; in the assay with NIH3T3 it was -17%.
Turning to `Cc1c(N)nc(C(CC(N)=O)NCC(N)C(N)=O)nc1C(=O)NC(C(=O)NC(C)C(O)C(C)C(=O)NC(C(=O)NCCc1nc(-c2nc(C(=O)NCCCN[C@@H](C)c3ccccc3)cs2)cs1)C(C)O)C(O[C@@H]1O[C@@H](CO)[C@@H](O)[C@H](O)[C@@H]1O[C@H]1O[C@H](CO)[C@@H](O)[C@H](OC(N)=O)[C@@H]1O)c1cnc[nH]1` (stereo partly drawn), in the assay with KB-3-1, the max response was -0.767%.
As for `O=C(Nc1ccccc1)N1CCN(c2nc(-c3ccccc3)ns2)CC1`, the compound was called inactive in the assay on HaCat [1] and in the assay with HACAT [2]. In addition, in the assay with NIH3T3, the max response is -11.1%.
Consider `Cc1cc(-c2cc(OC(=O)c3ccccc3)ccc2Cl)cc2nnc(Nc3ccc(OCCN4CCCC4)cc3)nc12`, for which the values for the max response in the assay on HaCat [1] and in the assay with NIH3T3 were 3.59% and -28.4%, respectively.
As to `C/C=C/C=C/c1cc2c(C=O)c(O)c(CC=C(C)C)cc2o1`, the compound was classed as inactive in the assay on HaCat [1] and in the assay on HACAT [2]. Moreover, the max response in the assay on NIH3T3 is 1.86%.
As for `C[C@@H](c1ccc2nccn2c1)n1nnc2ncc(-c3cnn(C)c3)nc21`, the max response in the assay on HaCat [1] is -13%; with NIH3T3, -14.7%.
Turning to `Cc1cc(C)nc(SCC(=O)Nc2ncc(Cc3cccc4ccccc34)s2)n1`, the result with HaCat [1] and in the assay with HACAT [2] was inactive. Further, the max response in the assay with NIH3T3 is -0.172%.
For `Nc1ncnc2c1c(-c1ccc(Oc3ccccc3)cc1)nn2[C@@H]1CCCNC1`, in the assay on KB-3-1, the max response is -20%.
In the case of `COC1CCN(C(=O)c2cc(Cc3n[nH]c(=O)c4ccccc34)ccc2F)CC1`, the max response was 1.07% in the assay on HaCat [1] and -21.2% with NIH3T3.
As for `COc1ccccc1N1CCN(CC[C@@](C)(C(=O)C2CCCCC2)c2ccccc2)CC1`, the figures for the max response with HaCat [1] and in the assay with NIH3T3 were -16.7% and -6.96%, respectively.
As to `COC1C(O)C(OC2CCC3(C)C(CCC45CCC6C7(COC(=O)C7)OC4(O)C6(C)CCC35)C2)OC(C)C1OC1OC(CO)C(OC2OC(CO)C(O)C(O)C2O)C(O)C1O` (stereo not drawn), the compound was classed as inactive in the assay on HaCat [1]. In addition, in the assay on NIH3T3, the max response is 1.1%. Further, the outcome in the assay on HACAT [2] was “inactive [at 9.27 µM]”.
For the compound `C=C1CC[C@@H]2[C@](C)(CO)[C@H](O)CC[C@@]2(C)[C@@H]1/C=C/C1=CCOC1=O`, the compound was classed as inactive in the assay with HaCat [1] and in the assay on HACAT [2]. For the same compound, the max response in the assay with NIH3T3 was -1.38%.
As to `O=C(Nc1cc(C(F)(F)F)cc(C(F)(F)F)c1)c1cnc(Cl)nc1C(F)(F)F`, the result in the assay on HaCat [1] and in the assay with HACAT [2] was inactive. The max response in the assay with NIH3T3 was -1.85%.
As to `CC(=O)O[C@H]1CC2C(COC(=O)CC(C)C)=CO[C@@H](OC(=O)CC(C)C)C2[C@]12CO2` (stereo partly drawn), in the assay with HaCat [1], the max response was -12.1%. The call in the assay on NIH3T3 was inactive.

For the origin of these results see PubChem BioAssay (NCATS).
